Consider 15 molecules from ChEMBL document CHEMBL1961873, “Compounds: GSK PKIS; Assays: Nanosyn kinase panel” (2012).

Assay [1] deals with 5'-AMP-activated protein kinase catalytic subunit alpha-2 (Homo sapiens) (UniProt P54646). The note with it: at 1 µM.
For assay [2], the target named is T1, NUAK family SNF1-like kinase 1 (Homo sapiens) (UniProt O60285).
T1 sequence (whole entry): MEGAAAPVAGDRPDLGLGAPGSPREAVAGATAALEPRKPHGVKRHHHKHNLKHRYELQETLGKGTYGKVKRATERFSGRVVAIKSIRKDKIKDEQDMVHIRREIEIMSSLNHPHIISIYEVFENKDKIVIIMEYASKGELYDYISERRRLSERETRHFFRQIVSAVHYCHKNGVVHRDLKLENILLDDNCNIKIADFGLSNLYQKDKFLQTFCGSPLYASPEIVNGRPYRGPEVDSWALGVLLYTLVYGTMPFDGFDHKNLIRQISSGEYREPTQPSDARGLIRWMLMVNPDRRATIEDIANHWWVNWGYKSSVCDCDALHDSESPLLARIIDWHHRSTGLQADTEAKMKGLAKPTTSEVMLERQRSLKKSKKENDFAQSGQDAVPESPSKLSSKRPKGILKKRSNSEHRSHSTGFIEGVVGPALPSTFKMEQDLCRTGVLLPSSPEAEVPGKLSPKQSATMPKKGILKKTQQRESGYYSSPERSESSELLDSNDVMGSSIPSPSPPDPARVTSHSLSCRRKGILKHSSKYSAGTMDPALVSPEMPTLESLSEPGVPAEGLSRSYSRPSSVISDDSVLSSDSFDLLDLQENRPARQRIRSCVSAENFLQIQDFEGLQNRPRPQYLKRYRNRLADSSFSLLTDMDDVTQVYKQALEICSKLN
Conditions: at 0.1 µM.

For assay [3], the target named is T1, NUAK family SNF1-like kinase 1 (Homo sapiens). Conditions: at 1 µM.
For assay [4], the target named is T2, Serine/threonine-protein kinase BRSK1 (Homo sapiens) (UniProt Q8TDC3).
T2 sequence (whole entry): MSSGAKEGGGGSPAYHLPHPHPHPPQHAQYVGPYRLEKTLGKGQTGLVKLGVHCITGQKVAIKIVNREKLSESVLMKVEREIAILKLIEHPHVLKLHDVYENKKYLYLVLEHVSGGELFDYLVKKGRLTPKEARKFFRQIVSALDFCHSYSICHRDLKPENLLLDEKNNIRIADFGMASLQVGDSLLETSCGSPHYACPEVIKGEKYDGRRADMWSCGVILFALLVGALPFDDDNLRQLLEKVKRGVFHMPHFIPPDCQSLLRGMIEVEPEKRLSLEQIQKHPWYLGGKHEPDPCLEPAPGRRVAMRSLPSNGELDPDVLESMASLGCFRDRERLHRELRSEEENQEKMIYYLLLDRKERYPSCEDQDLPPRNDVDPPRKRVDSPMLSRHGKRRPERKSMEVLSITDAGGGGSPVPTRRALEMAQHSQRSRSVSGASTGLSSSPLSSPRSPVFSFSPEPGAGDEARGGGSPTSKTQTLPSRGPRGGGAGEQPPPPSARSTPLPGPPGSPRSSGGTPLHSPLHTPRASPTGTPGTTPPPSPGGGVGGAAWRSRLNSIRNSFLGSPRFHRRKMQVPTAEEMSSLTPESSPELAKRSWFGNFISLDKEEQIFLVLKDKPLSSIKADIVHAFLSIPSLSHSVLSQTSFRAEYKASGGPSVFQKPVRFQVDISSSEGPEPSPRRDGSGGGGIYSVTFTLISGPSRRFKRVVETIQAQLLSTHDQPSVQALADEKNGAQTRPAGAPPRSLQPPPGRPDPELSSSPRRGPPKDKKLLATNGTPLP
Conditions: at 0.1 µM.

Assay [5] concerns the target T2, Serine/threonine-protein kinase BRSK1 (Homo sapiens). The note with it: at 1 µM.
Assay [6] addresses T3, Serine/threonine-protein kinase BRSK2 (Homo sapiens) (UniProt Q8IWQ3).
T3 sequence (whole entry): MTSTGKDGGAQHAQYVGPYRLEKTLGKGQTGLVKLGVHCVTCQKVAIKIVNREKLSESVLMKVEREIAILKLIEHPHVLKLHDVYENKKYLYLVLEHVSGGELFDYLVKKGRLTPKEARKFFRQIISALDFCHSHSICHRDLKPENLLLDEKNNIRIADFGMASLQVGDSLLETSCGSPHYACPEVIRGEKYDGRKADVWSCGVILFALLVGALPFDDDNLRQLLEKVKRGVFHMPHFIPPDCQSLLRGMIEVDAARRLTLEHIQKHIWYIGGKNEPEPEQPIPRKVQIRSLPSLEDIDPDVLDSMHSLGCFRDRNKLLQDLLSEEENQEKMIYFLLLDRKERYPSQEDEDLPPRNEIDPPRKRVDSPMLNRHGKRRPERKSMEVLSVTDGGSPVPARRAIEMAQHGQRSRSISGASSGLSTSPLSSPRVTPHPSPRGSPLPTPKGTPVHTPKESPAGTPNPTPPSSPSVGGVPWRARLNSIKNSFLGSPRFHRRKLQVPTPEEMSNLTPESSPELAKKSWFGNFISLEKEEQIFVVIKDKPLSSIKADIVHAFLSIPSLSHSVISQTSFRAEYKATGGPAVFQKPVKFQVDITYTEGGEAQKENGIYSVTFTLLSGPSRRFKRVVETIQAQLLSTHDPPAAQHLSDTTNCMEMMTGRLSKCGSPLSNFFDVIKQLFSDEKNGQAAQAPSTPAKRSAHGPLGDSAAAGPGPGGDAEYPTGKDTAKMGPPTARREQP
The note with it: at 0.1 µM.

Assay [7] concerns the target T3, Serine/threonine-protein kinase BRSK2 (Homo sapiens). Conditions: at 1 µM.
The target in assay [8] is Calcium/calmodulin-dependent protein kinase type 1D (Homo sapiens) (UniProt Q8IU85). Conditions: at 0.1 µM.
Sequence of Calcium/calmodulin-dependent protein kinase type 1D (Homo sapiens) (Q8IU85 whole entry, looked up): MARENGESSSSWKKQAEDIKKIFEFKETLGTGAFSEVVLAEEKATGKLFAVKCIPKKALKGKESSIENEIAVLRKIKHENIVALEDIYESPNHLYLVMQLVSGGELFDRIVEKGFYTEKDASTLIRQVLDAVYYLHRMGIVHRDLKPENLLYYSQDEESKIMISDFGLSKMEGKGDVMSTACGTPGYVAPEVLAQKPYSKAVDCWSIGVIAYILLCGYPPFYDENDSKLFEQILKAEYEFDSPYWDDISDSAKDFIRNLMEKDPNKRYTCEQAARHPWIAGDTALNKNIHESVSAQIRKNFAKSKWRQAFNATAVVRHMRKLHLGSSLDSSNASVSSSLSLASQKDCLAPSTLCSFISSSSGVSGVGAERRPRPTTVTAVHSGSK
For assay [9] the target is unchanged. Conditions: at 1 µM.
In assay [10] the target is Calcium/calmodulin-dependent protein kinase type II subunit alpha (Homo sapiens) (UniProt Q9UQM7). The note with it: at 0.1 µM.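 Further: reported values are averages (mean inhibition of CAMK2A).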
Sequence of Calcium/calmodulin-dependent protein kinase type II subunit alpha (Homo sapiens) (Q9UQM7 whole entry): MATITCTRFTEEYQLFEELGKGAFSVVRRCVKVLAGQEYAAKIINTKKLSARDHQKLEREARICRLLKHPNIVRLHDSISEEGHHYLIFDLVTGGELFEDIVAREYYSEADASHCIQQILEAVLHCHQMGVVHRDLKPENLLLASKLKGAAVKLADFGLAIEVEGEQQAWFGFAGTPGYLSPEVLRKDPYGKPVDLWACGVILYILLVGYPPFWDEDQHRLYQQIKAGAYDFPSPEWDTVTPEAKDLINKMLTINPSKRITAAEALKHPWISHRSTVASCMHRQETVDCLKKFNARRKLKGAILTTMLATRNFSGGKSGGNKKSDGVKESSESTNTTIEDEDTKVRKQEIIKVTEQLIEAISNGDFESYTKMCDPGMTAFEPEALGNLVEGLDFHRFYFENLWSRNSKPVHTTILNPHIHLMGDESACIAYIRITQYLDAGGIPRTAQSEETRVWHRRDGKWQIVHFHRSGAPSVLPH

Each structure is given as a SMILES string. “And” between values parts separate entries of the source, which are not always exact repeats. Equal entries are not always repeated.

Sequence of 5'-AMP-activated protein kinase catalytic subunit alpha-2 (Homo sapiens) (P54646 whole entry, looked up): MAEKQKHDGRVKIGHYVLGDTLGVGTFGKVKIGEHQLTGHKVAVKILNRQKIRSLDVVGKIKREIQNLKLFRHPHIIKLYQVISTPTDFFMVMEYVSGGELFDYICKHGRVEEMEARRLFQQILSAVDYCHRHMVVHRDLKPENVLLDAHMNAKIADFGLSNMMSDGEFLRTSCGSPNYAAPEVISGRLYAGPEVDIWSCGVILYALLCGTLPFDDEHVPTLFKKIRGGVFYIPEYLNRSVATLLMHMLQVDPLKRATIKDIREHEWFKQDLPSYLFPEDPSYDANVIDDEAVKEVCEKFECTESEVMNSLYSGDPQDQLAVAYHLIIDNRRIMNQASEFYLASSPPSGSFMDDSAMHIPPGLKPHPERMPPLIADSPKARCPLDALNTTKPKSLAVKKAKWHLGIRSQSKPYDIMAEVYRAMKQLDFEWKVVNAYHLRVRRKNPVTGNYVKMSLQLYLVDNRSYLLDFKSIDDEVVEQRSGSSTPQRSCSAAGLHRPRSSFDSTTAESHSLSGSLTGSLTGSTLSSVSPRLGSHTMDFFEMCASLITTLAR

As usually defined, the inhibition is the relative decrease from the control value, in per cent. For `CNC(=O)c1cncc(/C=C/c2ccccc2C)c1`, the inhibition in assay [1] stood at 6.66%; in assay [2], 2.2%; in assay [3], 9.32%; in assay [4], 2.32%; in assay [5] it was 15%; in assay [6], 3.54%. Also, the inhibition is 17.4% in assay [7], -0.17% in [8], -0.91% in assay [9] and 4.14% in [10].
`Fc1ccc(Nc2nccc(-c3c(-c4ccc(C(F)(F)F)cc4)nn4ncccc34)n2)cc1F`: the inhibition in assay [1] turned out to be 3.75%; in [2] it was 2.79%; in assay [3], 1.57%; in [4], 2.38%; in assay [5], 1.19%; in [6], 1.46%. Besides, the inhibition is 0.71% in assay [7], -0.76% in assay [8], 1.66% in [9] and 3.04% in assay [10].
Take `N#Cc1ccc2c(-c3ccnc(NC4CC4)n3)c(-c3ccc(F)cc3)nn2c1`: the inhibition in assay [1] is 1.42%; in [2] it was -1.39%; in assay [3], -2.95%; in [4], -0.28%; in assay [5] it was -0.2%; in assay [6] it was -0.61%. In addition, the inhibition was 1.09% in assay [7], -0.16% in assay [8], 0.14% in assay [9] and -0.56% in assay [10].
Regarding `COc1ccc2ncn(-c3cc(O[C@H](C)c4ccccc4C(F)(F)F)c(C(N)=O)s3)c2c1`, the inhibition stood at 2.72% in [1]; 5.12% in [2]; 43.5% in [3]; 2.49% in [4]; 25.8% in assay [5]; 6.06% in [6]. Further, the inhibition is 36.5% in [7], 0.14% in assay [8], 1.96% in assay [9] and -1.63% in assay [10].
On to `NS(=O)(=O)c1ccc(N/N=C2\C(=O)Nc3ccc(C(=O)NCc4ccncc4)cc32)cc1`, for which the inhibition was found to be 34.9% in assay [1]; 18.9% in assay [2]; 59.5% in assay [3]; 6.67% in [4]; 39.7% in [5]; 17.2% in [6]. The inhibition in assay [7] was 55.8%; in [8], -0.48%; in [9] it was -0.33%; in assay [10], 2.84%.
Consider `Nc1ncnc2occ(-c3ccc(NC(=O)Nc4cc(C(F)(F)F)ccc4F)cc3)c12`, for which the inhibition in assay [1] is 0.27% and -2.18%; in assay [2] it was 5.01% and 0.14%; in assay [3], 6.07% and 1.77%; in assay [4], 1.75% and -1.05%; in [5], 9.34% and -0.75%; in [6], 2.02% and -1.66%. Moreover, the inhibition in assay [7] was 6.92% and 0.75%; in assay [8], 1.85% and -1.45%; in assay [9], 4.86% and 2.86%; in [10] it was 2.82% and -3.6%.
`COc1cc(N2CCN(C(C)C)CC2)ccc1Nc1nc(Nc2cccc(F)c2C(=O)O)c2cc[nH]c2n1`: the inhibition in assay [1] is 2.95%; in [2] it was 5.3%; in [3], 5.91%; in [4], -0.39%; in assay [5] it was 0.33%; in assay [6], 1.72%. The inhibition in assay [7] was 3.39%; in assay [8], -0.23%; in [9], 4.47%; in [10], 3.99%.
Regarding `CN1CCC(C(=O)Nc2n[nH]c3nc(-c4ccc(O)cc4)c(Br)cc23)CC1`, the inhibition in [1] was 10.2% and 5.07%; in assay [2], 2.41% and 0.87%; in assay [3], 12% and 2.56%; in [4], 5.59% and 6.13%; in [5], 31.5% and 25.9%; in [6], 6.63% and 3.74%. Besides, the inhibition in [7] was 36.1% and 27.2%; in assay [8], 1.98% and 1.28%; in [9], 15.6% and 15.7%; in assay [10], 3.72% and 2.36%.
Turning to `CN1CCC(n2cnc(-c3ccc(F)cc3)c2-c2ccnc(NCCO)n2)CC1`, the inhibition is 3.88% in assay [1]; 1.51% in assay [2]; 0.83% in assay [3]; 1.04% in assay [4]; 3.71% in assay [5]; 2.24% in assay [6]. Besides, the inhibition in assay [7] was 6.29%; in assay [8], -1.1%; in assay [9], -1.38%; in assay [10], 8.05%.
Regarding `CN(C)CCNC(=O)Nc1ccc(N(C)c2ccnc(Nc3ccc(CS(C)(=O)=O)cc3)n2)cc1`, the inhibition in assay [1] stood at 7.2%; in assay [2], 14.5%; in assay [3], 57.9%; in [4], 2.43%; in assay [5] it was 5.89%; in assay [6], 2.14%. The inhibition in assay [7] was 4.34%; in assay [8] it was 0.53%; in assay [9] it was 1.18%; in [10] it was 4.92%.
Regarding `COc1cccc(-n2ncc3c(N/N=C/c4ccc(C(=O)NCCN(C)C)cc4)ncnc32)c1`, the inhibition was found to be 14.5% in assay [1]; 43.9% in assay [2]; 77.2% in assay [3]; 23.5% in assay [4]; 67.2% in assay [5]; 33.3% in assay [6]. The inhibition in assay [7] was found to be 72%; in assay [8], 0.97%; in assay [9], 5.99%; in assay [10] it was 2.13%.
On to `NS(=O)(=O)c1ccc(N/N=C2\C(=O)Nc3cccc(CCc4ccncc4)c32)cc1`, for which the inhibition in assay [1] turned out to be 11.6%; in assay [2], 47.4%; in assay [3], 62.5%; in assay [4], 1.52%; in assay [5] it was 7.67%; in assay [6], 3.33%. In addition, the inhibition was 15.8% in assay [7], 0.4% in assay [8], 1.14% in [9] and -1.5% in assay [10].
For the molecule `CS(=O)(=O)CCNCc1ccc(-c2ccc3ncnc(Nc4ccc(OCc5ccccc5)cc4)c3c2)o1`, the inhibition in assay [1] is 4.61%; in assay [2], -0.27%; in assay [3], 1.06%; in assay [4] it was 1.11%; in assay [5] it was 1.23%; in [6] it was 2.82%. Also, the inhibition in [7] was 4.33%; in [8], 0.33%; in [9] it was 1.27%; in assay [10], 2.27%.
As to `CC(C)c1ccc(-c2cc(-c3c[nH]nc3-c3ccccn3)ccn2)cc1`, the inhibition in [1] was 2.31%; in assay [2], -1.39%; in assay [3], 0.75%; in assay [4] it was 0.75%; in assay [5], -0.92%; in assay [6], 0.14%. Moreover, the inhibition is 0.33% in [7], -0.78% in [8], 0.06% in assay [9] and -0.6% in assay [10].
In the case of `CC1=C(C(=O)Nc2ccc3[nH]nc(C)c3c2)C(c2ccc(C(F)(F)F)cc2)CC(=O)N1` (stereo not given), the inhibition in [1] turned out to be 7.41%; in [2], 6.8%; in [3], 31.1%; in assay [4] it was 4.32%; in assay [5], 21.3%; in assay [6] it was 6.42%. Also, the inhibition in assay [7] was 32.6%; in [8], 0.54%; in [9], 2.58%; in [10], 1.45%.
